The values that follow come from publication PMC5700166.

Common to all, as to assay: protein-binding microarray (PBM); PBM: ~300 nM protein, 6 mM HEPES pH 7.8, 80 mM KCl, 0.5 mM EDTA, 0.5 mM EGTA, 6% glycerol, 35 ng/ul poly-dIdC, 1% milk, 1 h, room temperature; Ap Aiptasia and Nv Nematostella (sea anemones) / Co Capsaspora / Aq Amphimedon (sponge) / Dm Drosophila / Hu human; RHD is the Rel homology domain; high values mean tight binding
Common to all, as to conditions: dsDNA, one strand shown

Experiment [1] has as its target T1, GST-Ap-NF-kB RHD (Exaiptasia pallida (Aiptasia), UniProt A0A913YAJ5 2-422).
T1 sequence: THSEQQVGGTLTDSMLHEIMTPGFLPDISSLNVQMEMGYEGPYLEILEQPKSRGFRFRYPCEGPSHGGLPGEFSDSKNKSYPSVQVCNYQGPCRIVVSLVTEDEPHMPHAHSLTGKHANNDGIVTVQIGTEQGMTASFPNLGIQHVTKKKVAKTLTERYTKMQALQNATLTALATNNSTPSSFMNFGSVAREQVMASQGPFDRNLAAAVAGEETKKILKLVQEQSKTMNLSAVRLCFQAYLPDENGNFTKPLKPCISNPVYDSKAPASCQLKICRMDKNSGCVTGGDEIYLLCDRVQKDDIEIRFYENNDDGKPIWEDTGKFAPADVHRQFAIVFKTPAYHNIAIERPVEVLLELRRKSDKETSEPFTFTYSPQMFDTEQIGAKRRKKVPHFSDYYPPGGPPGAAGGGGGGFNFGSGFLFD

Experiment [2] deals with T2, GST-Nv-NF-kB (Cys allele) (Nematostella vectensis, UniProt E5G601 2-411).
T2 sequence: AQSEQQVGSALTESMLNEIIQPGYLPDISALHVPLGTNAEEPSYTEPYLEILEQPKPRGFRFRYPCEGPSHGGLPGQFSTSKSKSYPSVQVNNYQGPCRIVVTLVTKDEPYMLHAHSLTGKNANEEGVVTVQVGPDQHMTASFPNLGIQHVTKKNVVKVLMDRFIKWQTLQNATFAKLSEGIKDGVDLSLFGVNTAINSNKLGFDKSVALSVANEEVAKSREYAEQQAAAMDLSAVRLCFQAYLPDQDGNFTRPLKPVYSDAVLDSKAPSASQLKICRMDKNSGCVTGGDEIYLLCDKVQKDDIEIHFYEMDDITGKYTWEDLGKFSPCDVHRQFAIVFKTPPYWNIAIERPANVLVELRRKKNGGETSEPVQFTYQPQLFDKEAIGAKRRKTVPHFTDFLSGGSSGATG

For experiment [3], the target named is T3, GST-Co-NF-kB (Capsaspora owczarzaki, UniProt F1ARL5 200-546).
T3 sequence: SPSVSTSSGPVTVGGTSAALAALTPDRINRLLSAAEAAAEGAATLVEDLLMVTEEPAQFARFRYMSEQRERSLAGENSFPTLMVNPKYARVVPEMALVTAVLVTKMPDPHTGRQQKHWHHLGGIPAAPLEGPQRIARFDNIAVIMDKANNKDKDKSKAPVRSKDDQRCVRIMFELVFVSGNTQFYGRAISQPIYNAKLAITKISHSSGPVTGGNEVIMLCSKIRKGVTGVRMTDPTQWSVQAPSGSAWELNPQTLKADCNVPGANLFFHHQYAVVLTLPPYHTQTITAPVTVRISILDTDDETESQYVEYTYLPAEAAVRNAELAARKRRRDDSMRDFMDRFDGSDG

The target in experiment [4] is T4, GST-Dm-Relish (Drosophila melanogaster, UniProt Q94527 99-473).
T4 sequence: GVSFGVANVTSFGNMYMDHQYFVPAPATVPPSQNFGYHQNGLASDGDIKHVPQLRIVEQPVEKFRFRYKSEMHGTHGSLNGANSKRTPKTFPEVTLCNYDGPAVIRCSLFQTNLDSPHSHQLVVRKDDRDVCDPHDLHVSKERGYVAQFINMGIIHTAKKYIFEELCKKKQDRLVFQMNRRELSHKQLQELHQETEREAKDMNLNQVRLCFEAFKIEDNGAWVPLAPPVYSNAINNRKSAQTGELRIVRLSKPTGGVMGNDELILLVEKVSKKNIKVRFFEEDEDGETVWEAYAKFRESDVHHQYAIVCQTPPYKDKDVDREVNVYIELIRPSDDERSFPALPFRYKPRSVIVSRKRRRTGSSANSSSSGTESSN

Experiment [5] concerns the target T5, GST-Aq-NF-kB (Amphimedon queenslandica, UniProt A9Y5G7 2-389).
T5 sequence: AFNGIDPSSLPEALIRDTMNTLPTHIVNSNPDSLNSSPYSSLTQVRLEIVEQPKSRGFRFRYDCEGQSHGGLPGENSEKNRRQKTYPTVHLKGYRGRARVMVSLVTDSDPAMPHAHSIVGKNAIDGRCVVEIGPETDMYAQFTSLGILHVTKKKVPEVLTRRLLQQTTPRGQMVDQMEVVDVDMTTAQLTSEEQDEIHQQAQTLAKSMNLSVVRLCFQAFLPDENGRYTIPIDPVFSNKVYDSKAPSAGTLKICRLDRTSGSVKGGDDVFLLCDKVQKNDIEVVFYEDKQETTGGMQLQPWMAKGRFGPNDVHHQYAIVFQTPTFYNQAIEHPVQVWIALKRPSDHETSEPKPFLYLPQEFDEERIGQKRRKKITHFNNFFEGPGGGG

The target in experiment [6] is GST-Hu-p50 (Homo sapiens, UniProt P19838 7-356).
The target in experiment [7] is T6, GST-Nv-NF-kB (Ser allele) (Nematostella vectensis, UniProt A7UNT2 2-411).
T6 sequence: T2 sequence with Q21R, C66S, S207N, E215Q, V217A, E225K, A268E, D399E

Changes are numbered by the printed parent chain.

Chain of GST-Hu-p50 (P19838 7-356): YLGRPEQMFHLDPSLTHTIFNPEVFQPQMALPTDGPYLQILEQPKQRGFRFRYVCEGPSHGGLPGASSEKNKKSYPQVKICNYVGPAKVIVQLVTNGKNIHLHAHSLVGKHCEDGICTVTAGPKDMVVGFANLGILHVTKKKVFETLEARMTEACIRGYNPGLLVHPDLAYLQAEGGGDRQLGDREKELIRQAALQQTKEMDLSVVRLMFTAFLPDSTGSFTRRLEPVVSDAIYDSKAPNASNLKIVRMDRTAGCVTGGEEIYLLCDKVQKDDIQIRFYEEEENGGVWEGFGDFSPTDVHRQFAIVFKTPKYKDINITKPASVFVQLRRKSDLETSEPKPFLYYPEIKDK

As for “CCGATTAACATCAATAAAATCCCTGATGTTAATCGGGTCTTGATTCGCTTGACGCTGCTG”, the binding signal in experiment [1] amounted to 4.23 z-score; in experiment [2], 4.4 z-score; in experiment [3], 2.13 z-score; in experiment [4], 6.47 z-score; in experiment [5], 4.79 z-score; in experiment [6] it was 4.24 z-score.
On to “CCGATTAACATCACCGAACCCCCTGATGTTAATCGGGTCTTGATTCGCTTGACGCTGCTG”, for which the binding signal in experiment [1] was 5.86 z-score; in experiment [2], 3.55 z-score; in experiment [3], 2.04 z-score; in experiment [4] it was 4.86 z-score; in experiment [5], 3.82 z-score; in experiment [6], 5.57 z-score.
With “CCGATTAACATCAGAACCCCCCCTGATGTTAATCGGGTCTTGATTCGCTTGACGCTGCTG”, the binding signal in experiment [1] is 7.14 z-score; in experiment [2] it was 4.85 z-score; in experiment [3] it was 4.1 z-score; in experiment [4], 7.49 z-score; in experiment [5] it was 5.36 z-score; in experiment [6] it was 5.28 z-score.
Regarding “CCGATTAACATCAAACCACCCCCTGATGTTAATCGGGTCTTGATTCGCTTGACGCTGCTG”, the binding signal stood at 3.91 z-score in experiment [1]; 3.14 z-score in experiment [2]; 3.81 z-score in experiment [3]; 2.92 z-score in experiment [4]; 3.77 z-score in experiment [5]; 4.3 z-score in experiment [6].
Turning to “CCGATTAACATCACGGTGTTTCCTGATGTTAATCGGGTCTTGATTCGCTTGACGCTGCTG”, the binding signal in experiment [1] was 1.53 z-score; in experiment [2] it was 1.22 z-score; in experiment [4], 2.06 z-score; in experiment [5], 2.67 z-score; in experiment [6] it was 2.96 z-score.
For “CCGATTAACATCACGGGCTTCCCTGATGTTAATCGGGTCTTGATTCGCTTGACGCTGCTG”, the binding signal in experiment [1] amounted to 1.85 z-score; in experiment [2] it was 2 z-score; in experiment [4] it was 7.65 z-score; in experiment [5], 4.57 z-score; in experiment [6] it was 1.14 z-score.
For “CCGATTAACATCAGGGAGTGCCCTGATGTTAATCGGGTCTTGATTCGCTTGACGCTGCTG”, the binding signal in experiment [1] amounted to 2.83 z-score; in experiment [2], 2.18 z-score; in experiment [4] it was 3.85 z-score; in experiment [5] it was 5.66 z-score; in experiment [6] it was 1.98 z-score.
For the sequence “CCGATTAACATCAAAAATGCCCCTGATGTTAATCGGGTCTTGATTCGCTTGACGCTGCTG”, the binding signal in experiment [1] was 4.41 z-score; in experiment [2], 6.79 z-score; in experiment [3] it was 2.95 z-score; in experiment [4], 5.68 z-score; in experiment [5], 6.07 z-score; in experiment [6], 5.92 z-score.
Consider “CCGATTAACATCAGGGGCTTCCATGATGTTAATCGGGTCTTGATTCGCTTGACGCTGCTG”, for which the binding signal in experiment [1] was found to be 4.37 z-score; in experiment [2], 4.89 z-score; in experiment [4], 6.97 z-score; in experiment [5], 5.03 z-score; in experiment [6], 4.38 z-score.
Turning to “CCGATTAACATCAGGGGGGGTAATGATGTTAATCGGGTCTTGATTCGCTTGACGCTGCTG”, the binding signal in experiment [1] turned out to be 4.27 z-score; in experiment [7], 3.94 z-score; in experiment [3], 6.38 z-score; in experiment [4], 4.83 z-score; in experiment [5], 4.38 z-score; in experiment [6], 3.7 z-score.
As to “CCGATTAACATCAAAAAAACACCTGATGTTAATCGGGTCTTGATTCGCTTGACGCTGCTG”, the binding signal is 3.14 z-score in experiment [1]; 4.03 z-score in experiment [2]; 4.97 z-score in experiment [4]; 4.34 z-score in experiment [5]; 6.24 z-score in experiment [6].
With “CCGATTAACATCAAAAAATCACCTGATGTTAATCGGGTCTTGATTCGCTTGACGCTGCTG”, the binding signal was determined as 2.88 z-score in experiment [1]; 4.37 z-score in experiment [2]; 8.12 z-score in experiment [4]; 3.98 z-score in experiment [5]; 5.67 z-score in experiment [6].
As to “CCGATTAACATCAGGGGGTATTATGATGTTAATCGGGTCTTGATTCGCTTGACGCTGCTG”, the binding signal in experiment [1] turned out to be 7.58 z-score; in experiment [2], 5.39 z-score; in experiment [3], 4.88 z-score; in experiment [4], 4.91 z-score; in experiment [5] it was 5.8 z-score; in experiment [6], 5.39 z-score.
As for “CCGATTAACATCAGGGCCTTTTGTGATGTTAATCGGGTCTTGATTCGCTTGACGCTGCTG”, the binding signal is 1.85 z-score in experiment [1]; 1.14 z-score in experiment [2]; 5.05 z-score in experiment [4]; 2.46 z-score in experiment [5]; 2.05 z-score in experiment [6].
As for “CCGATTAACATCAAATCCCCCCCTGATGTTAATCGGGTCTTGATTCGCTTGACGCTGCTG”, the binding signal in experiment [1] was 8.93 z-score; in experiment [7], 9 z-score; in experiment [3], 9.25 z-score; in experiment [4] it was 7.98 z-score; in experiment [5], 6.62 z-score; in experiment [6] it was 6.87 z-score.
Take “CCGATTAACATCACGGGAAGCCCTGATGTTAATCGGGTCTTGATTCGCTTGACGCTGCTG”: the binding signal in experiment [1] was found to be 2.49 z-score; in experiment [2] it was 1.91 z-score; in experiment [4] it was 7.08 z-score; in experiment [5], 4.42 z-score; in experiment [6] it was 1.11 z-score.
As to “CCGATTAACATCAGGTGTTTCCATGATGTTAATCGGGTCTTGATTCGCTTGACGCTGCTG”, the binding signal in experiment [1] worked out at 1.26 z-score; in experiment [2], 1.06 z-score; in experiment [4], 2.26 z-score; in experiment [5] it was 1.98 z-score; in experiment [6], 2.81 z-score.
As to “CCGATTAACATCAGGACATACCCTGATGTTAATCGGGTCTTGATTCGCTTGACGCTGCTG”, the binding signal in experiment [1] amounted to 1.92 z-score; in experiment [2], 2.84 z-score; in experiment [4], 2.79 z-score; in experiment [5] it was 5.54 z-score; in experiment [6] it was 1.78 z-score.
